# Measurements reported in PMC4336329 (PLoS ONE, 2015).
# In all, about 310,000 compounds went through this assay and about 14,000 (4.5%) showed an effect of 50% or more. The effect is printed as a negative number. The full list was thinned out, with strong results kept by preference.
# Target: human ether-à-go-go-related gene (hERG) potassium channel (human, UniProt Q12809)
# Experiment: primary screen, population patch clamp on CHO cells stably expressing hERG; higher = less effect of the substance
# 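Further: peak tail current of the secondary pulse compared with the same well before compound.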
# Sequence of human ether-à-go-go-related gene (hERG) potassium channel (Q12809 whole entry, looked up): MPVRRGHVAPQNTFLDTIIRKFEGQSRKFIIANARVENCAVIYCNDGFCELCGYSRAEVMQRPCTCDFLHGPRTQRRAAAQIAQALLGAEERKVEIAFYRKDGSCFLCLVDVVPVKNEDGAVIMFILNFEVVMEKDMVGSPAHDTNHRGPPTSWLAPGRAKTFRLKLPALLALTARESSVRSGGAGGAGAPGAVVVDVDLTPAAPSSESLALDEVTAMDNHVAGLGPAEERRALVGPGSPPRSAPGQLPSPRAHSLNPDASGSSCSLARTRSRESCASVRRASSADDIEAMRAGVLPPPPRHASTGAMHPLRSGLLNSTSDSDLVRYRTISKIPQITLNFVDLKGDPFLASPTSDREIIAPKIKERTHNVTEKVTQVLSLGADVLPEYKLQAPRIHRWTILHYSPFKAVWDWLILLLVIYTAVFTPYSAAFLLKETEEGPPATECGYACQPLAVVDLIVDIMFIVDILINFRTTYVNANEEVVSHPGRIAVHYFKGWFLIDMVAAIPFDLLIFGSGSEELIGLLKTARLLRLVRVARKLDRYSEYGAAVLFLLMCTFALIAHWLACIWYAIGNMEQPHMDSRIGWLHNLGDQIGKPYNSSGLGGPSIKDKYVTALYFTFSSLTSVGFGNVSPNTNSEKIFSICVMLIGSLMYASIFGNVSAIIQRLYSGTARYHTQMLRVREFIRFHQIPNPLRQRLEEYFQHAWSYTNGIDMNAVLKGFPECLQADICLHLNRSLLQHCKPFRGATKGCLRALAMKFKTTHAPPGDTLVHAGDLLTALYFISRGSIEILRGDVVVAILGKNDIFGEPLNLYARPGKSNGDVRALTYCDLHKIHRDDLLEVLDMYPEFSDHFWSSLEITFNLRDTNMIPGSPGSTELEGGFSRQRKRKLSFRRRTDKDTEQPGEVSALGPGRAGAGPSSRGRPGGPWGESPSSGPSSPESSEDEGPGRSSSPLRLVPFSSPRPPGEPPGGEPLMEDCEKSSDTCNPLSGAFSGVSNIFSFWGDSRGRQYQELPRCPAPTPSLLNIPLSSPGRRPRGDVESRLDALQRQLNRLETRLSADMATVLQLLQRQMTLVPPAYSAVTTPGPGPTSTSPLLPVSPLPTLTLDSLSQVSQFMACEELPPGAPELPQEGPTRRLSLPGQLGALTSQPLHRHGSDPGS
row,SMILES,"hERG current change (%, negative = inhibition) at 10uM [%]"
1,O=C(CN1CCCCC1)N/N=C/c1ccc(Cl)cc1Cl,-39.1
2,Cc1ccc2[nH]c3c(=O)n(Cc4ccccn4)cnc3c2c1,-1.6
3,c1ccc(SCCOCCN2CCc3ccccc3C2)cc1,-75.3
4,CCn1c(SCC(=O)Nc2cc(C)on2)nnc1-c1ccc(S(=O)(=O)N2CCN(C)CC2)cc1,-23.1
5,Cc1cc(C)c(C)c(OCC(O)CN2CCN(c3ccccn3)CC2)c1.Cl (centres unmarked),-54.4
6,CCC(C)CCN1CCN=C1Nc1ccccc1 (centres unmarked),-1.89
7,CC(C)(C)C(=O)NCCc1nc2ccccc2n1CC(=O)c1ccc(Cl)cc1,-33.2
8,COc1ccccc1NC(=O)C(C)OC(=O)c1ccc(-n2cnnn2)cc1 (centres unmarked),-87.5
9,Cn1ccnc1C(O)c1ccc(OCc2ccccc2)cc1 (centres unmarked),4.19
10,COc1ccccc1OCC(=O)N(Cc1nc(-c2ccccc2)no1)C(C)C,-12
11,CCC1(OC(=O)c2ccccc2)CC(C)N(C)CC1C.Cl (centres unmarked),-7.85
12,CCN(CC)CCCNC(=O)CC1Oc2ccc(C)cc2NC1=O (centres unmarked),0.515
13,CCc1ccc(CN2CCN(C(=O)c3ccco3)CC2)cc1.O=C(O)C(=O)O,-23.8
14,Cc1ccc(CCNC(=O)c2nc(CS(=O)(=O)c3ccc(Cl)cc3)no2)cc1,31.6
15,O=C(CN1C(=O)NC2(CCCc3ccccc32)C1=O)c1ccc(Br)cc1 (centres unmarked),-20.4
16,CCOC(=O)N1CCN(Cc2nc3cc([N+](=O)[O-])ccc3n2C)CC1,-24.5
17,O=C(Cc1c[nH]c2ccccc12)NCc1ccc2c(c1)OCO2,19.4
18,CCOC(=O)NC(=O)CSc1ccc2ccccc2n1,14
19,CCC(=O)N1CCN(c2ccccc2NC(=O)COc2cccc(C)c2)CC1,-38.2
20,CN=C1c2c(-c3ccccc3)c3cc(OC)ccc3n2CCN1C.Cl,-62.6
21,O=C(CN1C(=O)NC2(CCCc3ccccc32)C1=O)N1CCc2ccccc2C1 (centres unmarked),-17.3
22,COc1ccc(S(=O)(=O)N2CCC(C(=O)NCCC3=CCCCC3)CC2)cc1OC,-23.5

row,SMILES,"hERG current change (%, negative = inhibition) at 10uM [%]"
1,Cc1ccc(S(=O)(=O)CCNC(=O)Cc2ccccc2)cc1,26.9
2,CCC(C)[C@H](N)c1nnc(SCC(=O)Nc2cccc(Cl)c2)o1.Cl (some centres unmarked),-15.6
3,CN(C)CC(O)COC(c1ccccc1)c1ccccc1 (centres unmarked),-51.6
4,CCOc1cc(NC(=S)NCC2CCCO2)c(OCC)cc1NC(=O)C1CC1 (centres unmarked),36.2
5,CCC(C)(C)n1nnnc1C(c1cccnc1)N1CCN(c2cccc(C(F)(F)F)c2)CC1 (centres unmarked),-41
6,CCCCCC(O)(CCN1CCCCC1)c1ccccc1.Cl (centres unmarked),-82.4
7,CCOC(=O)c1cnc(-n2nc(C)cc2C)nc1NCc1ccccc1,-34.7
8,O=C(CSc1oc(-c2cccs2)nc1S(=O)(=O)c1ccccc1)NC1CCCCC1,17.7
9,CCC(=O)N1CCN(c2ccc(NC(=O)c3cc4ccccc4o3)cc2Cl)CC1,-67.7
10,CC(C)(C)NC(=O)/C(=C\c1ccccc1F)NC(=O)c1ccc([N+](=O)[O-])cc1,-35.3
11,CC1CCCCC1NC(=O)CCNC(=O)N1CC(=O)Nc2ccccc21 (centres unmarked),10.5
12,CC(C)C(=O)Nc1ccc([N+](=O)[O-])cc1Br,-5.22
13,CC1CCN(C(=O)COC(=O)c2cc3ccccc3cc2O)CC1,3.92
14,CCOc1ccccc1NC(=O)NCc1ccc2c(c1)OCO2,22.4
15,CCc1ccccc1NC(=O)COc1ccc2c(=O)c(Oc3cc(C)ccc3C)coc2c1,10.5
16,Cn1c(=O)n(CCOc2ccc([N+](=O)[O-])cc2)c2ccccc21,-65.3
17,CN(CC(=O)Nc1ccccc1C(F)(F)F)C(=O)c1ccc(-c2ccc(Cl)cc2)o1,-13.7
18,CCN(CC)CCn1c2c(c(SCC(=O)Nc3nc4ccccc4s3)nc1=O)CCCC2,-60.2
19,Cl.O=C1c2ccccc2C(=O)N1CC#CCN1CCN(C2CCCCC2)CC1,-40.8
20,O=C1CC(c2ccccc2Cl)CC(O)=C1C=Nc1ccccc1 (centres unmarked),0.512
21,Cn1cnnc1Sc1ccc(C(=O)NCCC(c2ccccc2)c2ccccc2)cc1[N+](=O)[O-],-74.3
22,Cl.c1ccc(CN2CCN(c3nc(NCc4ccco4)c4ccccc4n3)CC2)cc1,-68.3

row,SMILES,"hERG current change (%, negative = inhibition) at 10uM [%]"
1,CCOc1cc(C(=S)N2CCOCC2)ccc1OC(=O)c1cccc(C)c1,-42
2,CC(=O)c1cnc2nc(SCc3ccccc3)nn2c1C,0.852
3,O=C(C1CCCN(S(=O)(=O)c2cccc3nsnc23)C1)N1CCCCCC1 (centres unmarked),-16.8
4,CCN(CC(=O)Nc1cccc(OC)c1)C(=O)c1cccc(S(=O)(=O)N2CCc3ccccc32)c1,-1.63
5,CN1CCN(c2ccc(-c3cccc(NC(=O)COc4ccc(Cl)cc4)c3)nn2)CC1,-50.7
6,CC#CCC(CC#CC)c1nc2ccccc2c(=O)n1N,-1.36
7,COCc1cc(=O)[nH]c(Nc2nc(C)c3ccccc3n2)n1,-8.74
8,NC(=S)N/N=C1\CCOc2ccc(Cl)cc21,1.36
9,O=C(c1cc2ccccc2[nH]1)N(Cc1cccnc1)CC1CCCN(C2CCCCC2)C1 (centres unmarked),-73.7
10,Cc1ccc(S(=O)(=O)NCC(=O)OCc2cc(=O)oc3cc(C)ccc23)cc1,-3.27
11,N#Cc1c(N)oc(-c2ccco2)c1-c1ccco1,1.98
12,Nc1nc2ccccc2n1/N=C/c1ccc(-c2ccccc2)o1,-11.8
13,O=C(CSc1nc2ccccc2o1)NC1CCCC1,16.5
14,CCCCCCC1C(C#N)=C(N)OC2=C1C(=O)CC(C)(C)C2 (centres unmarked),-0.43
15,COc1ccc(NC(C)=O)cc1S(=O)(=O)NC(C)c1ccc(-n2ccnc2)cc1 (centres unmarked),-3.74
16,Nc1c2c(nc3c1CCCC3)CCCC2.O=C(O)c1cc[nH]c(=O)c1,-10.1
17,Cc1cc2cc(CNC(=O)c3ccc4c(c3)OCO4)ccc2[nH]1,-1.85
18,CCNC(=S)N1CCC(c2nc3ccccc3s2)CC1,-25.7
19,COc1cccc(NC(=O)c2ccccc2N2C(=O)C3C4C=CC(C4)C3C2=O)c1 (centres unmarked),-1.23
20,COc1ccc2[nH]c3c(c2c1)CCNC3(C)CCc1ccc(Cl)nc1 (centres unmarked),-51.6
21,Nc1nc(N2CCCCC2)nc(N(c2ccccc2)c2ccccc2)n1,17.1
22,O=C(NCc1ccccc1)N1CCC(n2cnc3cc(F)ccc32)CC1,-64.3

row,SMILES,"hERG current change (%, negative = inhibition) at 10uM [%]"
1,CN(C)/C=C(\C#N)C(=O)N/N=C/c1ccc(F)cc1,-10.1
2,CC(C)=CCOc1c2occc2cc2ccc(=O)oc12,-17.9
3,O=C(NCCCN1CCOCC1)c1ccc([N+](=O)[O-])cc1[N+](=O)[O-],10.5
4,CC(C)CC(=O)N1CCC(N2CCN(c3ccccc3)CC2)CC1,-12
5,CCn1c(CSCc2ccc(C)cc2)nnc1SCC(=O)N1CCN(c2ccccc2)CC1,-45.4
6,O=c1[nH]c(=S)[nH]c(O)c1N=Nc1cccc(S(=O)(=O)N2CCOCC2)c1,9.03
7,Cc1nn(C)c(C)c1C(C)NC(=O)c1ccc(OC2CCN(Cc3ccccn3)CC2)cc1 (centres unmarked),18
8,CCC1CCCCN1CCCNC(=O)Cn1ncn2nc(-c3ccc(OC)cc3)cc2c1=O (centres unmarked),-42.1
9,COc1ccccc1N1CCN(C(=O)c2sc3ncn(CC(=O)N4CCC(C)CC4)c(=O)c3c2C)CC1,-29.3
10,Cl.O=C(CNC1CCN(Cc2ccccc2)CC1)Nc1ccc(S(=O)(=O)N2CCCCC2)cc1,-69.7
11,COc1cc(O)c(C(CCN2CCCC(C)C2)c2cc(OC)c(OC)c(OC)c2)c(OC)c1 (centres unmarked),5.07
12,CN(CC(=O)Nc1ccc(C#N)cc1)Cc1ccc(Cl)cc1Cl,-66.8
13,CN(Cc1c(O)ccc2c1oc(=O)c1ccccc12)C1CCCCC1,-42.8
14,CCCCNC(=O)Cn1cnc([N+](=O)[O-])n1,10.8
15,CC1CCN(CC(=O)Nc2cccc([N+](=O)[O-])c2)CC1,3.53
16,Cc1ccc(C(=O)NCc2ccc(Cl)cc2)cc1S(=O)(=O)N1CCCCC1,-0.995
17,CCC(Oc1ccccc1)C(=O)Nc1ccccc1N1CCCCC1 (centres unmarked),5.6
18,N#Cc1c(NC(=O)c2cc([N+](=O)[O-])ccc2N2CCOCC2)sc2c1CCCC2,4.02
19,CCOC(=O)c1ccc(NC(=O)COc2cc3oc(=O)c(CC(C)O)c(C)c3cc2Cl)cc1 (centres unmarked),13.7
20,COc1ccc(NC(=O)c2cccc3c2C(=O)N(CC2CCCO2)C3)cc1OC (centres unmarked),-17.9
